Screening results from PubChem.
D2 PAM-1: D2 dopamine receptor (human) potentiation | P14416 | HEK293 T-REx D2, calcium flux, EC20 dopamine potentiation | potentiation, % at 10 µM | hit rate 0.34% among 340,000 | AID 485347;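 active = potentiation over 3 SD above the plate norm, cut at about 30% in these data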; note: 0% is about no effect
Target sequence (P14416 whole entry, looked up): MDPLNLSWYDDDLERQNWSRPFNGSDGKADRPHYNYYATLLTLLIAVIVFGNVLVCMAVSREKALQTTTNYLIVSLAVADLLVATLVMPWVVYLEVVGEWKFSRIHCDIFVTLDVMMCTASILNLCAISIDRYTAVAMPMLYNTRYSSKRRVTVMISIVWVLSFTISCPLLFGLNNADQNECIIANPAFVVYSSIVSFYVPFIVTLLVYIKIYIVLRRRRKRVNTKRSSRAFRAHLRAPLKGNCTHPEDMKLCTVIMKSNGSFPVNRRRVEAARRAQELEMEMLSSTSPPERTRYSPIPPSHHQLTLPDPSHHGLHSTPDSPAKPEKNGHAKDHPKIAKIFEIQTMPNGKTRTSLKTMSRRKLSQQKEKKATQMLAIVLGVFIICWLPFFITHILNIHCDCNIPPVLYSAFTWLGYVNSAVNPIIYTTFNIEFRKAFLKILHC
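Tetracycline-induced HEK293 T-REx cells force-coupled to calcium signalling expressed D2; compounds were pin-added after a 10 s baseline, read kinetically 180 s, then an EC20 dopamine challenge followed with a further 180 s calcium read.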
D2 ag-1: D2 dopamine receptor (human) agonism | AID 485358 | P14416 | HEK293 T-REx D2 cells, calcium flux agonist mode | hit rate 0.53% among 340,000 | activation, % at 2 µM;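 active = activation over 3 SD above normal in the single-dose calcium agonist read, cut at about 30% in these data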; note: 0% is about no effect
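Calcium-flux readout, 1 cycle/sec over 180 s following compound pin transfer, in inducible HEK293 Trex D2 cells (force-coupled); dopamine controls included. Positive calcium responses during this window marked compounds as potential agonists.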
D2 ag-2: agonists of human D2 dopamine receptor (beta-arrestin). P14416. activation, % (test concentration not listed). hit rate 0.084% among 360,000. DiscoveRx PathHunter D2 beta-arrestin, luminescence, 90 min; 100% = 57 uM dopamine signal; in the data active = activation above about 40%; inconclusive = between about 15% and that limit
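DiscoveRx PathHunter D2 beta-arrestin cells (2,100/well) attached overnight, then compound-stimulated 90 min at 37 C in HBSS/10 mM HEPES/0.1% Tween-20 buffer; beta-galactosidase complementation read by luminescence after 1 h at ambient temperature. Dopamine 57 uM final (EC100) as control.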
D2 antagonist: D2 dopamine receptor (human) antagonism; AID 485344; hit rate 2% among 340,000; P14416; inhibition, % at 10 µM; HEK293 TREx D2 cells, calcium flux, dopamine EC80; in the data active = inhibition above about 30%; inactive = below that, where a call was filed; note: 0% is about no effect
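Read-out: kinetic calcium fluorescence (1 cycle/s) in inducible HEK293 T-REx D2 cells after an EC80 dopamine addition that followed 180 s compound preincubation. Loss of the dopamine response indicates antagonism.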
D2 PAM-2: potentiates the human D2 dopamine receptor allosterically | P14416 | DiscoveRx D2 beta-arrestin cells, luminescence, 90 min; 100% = 57 uM dopamine signal | potentiation, % (concentration not given with the values) | hit rate 0.23% among 360,000 | AID 624464; in the data active = potentiation above about 50%; inconclusive = mostly about 30% to 49%
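D2 cells co-treated with compound plus 50 nM dopamine (EC20) for 90 min at 37 deg C to detect potentiation. Beta-arrestin recruitment was read as enzyme-fragment luminescence after 1 h at ambient temperature. Full response was set by 57 uM dopamine.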
D3 ag: activates human D3 dopamine receptor beta-arrestin recruitment; shares compounds with D2 ag-1; DiscoveRx D3 beta-arrestin cells, luminescence, 90 min; Potency, µM (highest dose often 76.9 µM), for the others: at the top dose activation, usual class: activators; hit rate 4% among 2,300;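 note: potency is the fitted concentration of half-maximal effect; 100% = dopamine control response; nearly all actives have a fitted effect of over 70% in size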
D2 ag-3: activates human D2 dopamine receptor in D3 counterscreen; hit rate 5.9% among 2,300; shares compounds with D2 ag-1; DiscoveRx PathHunter D2 beta-arrestin, luminescence, 90 min; response scale: percent relative to full dopamine signal; AID 720507; Potency, µM (titrated, usually from 76.9 µM), inactives show top-dose activation, actives largely listed as activators; note: potency is the fitted concentration of half-maximal effect; % of control where 0% means no effect; nearly all actives have a fitted effect of over 70% in size
Starred values were filed as active, the others as inactive; ? = inconclusive; · = no result given. Shown are actives, neighbours in structure and some others; about 2.4% of the full set was active somewhere. Unless noted, calls come from the whole dose curve; as a rule, active = well fitted activation curve with a large enough effect; inconclusive = small, poorly fitted or top-dose-only effect; inactive = flat fitted curve, though single readings scatter.

SMILES | D2 PAM-1 | D2 ag-1 | D2 ag-2 | D2 antagonist | D2 PAM-2 | D3 ag | D2 ag-3
COc1cc(NC(=O)COC(=O)CCc2cc(OC)c(OC)c(OC)c2)cc(OC)c1 | 6 | 1 | 1 | 13 | 0 | · | ·
Cc1ccc(N2CCN(C(=O)CCS(=O)(=O)c3cc4c(cc3Cl)NC(=O)CO4)CC2)c(C)c1 | 4 | 1 | · | · | · | · | ·
CCc1ccc(NS(=O)(=O)c2cc(Br)cc3c2N(C(C)=O)CC3)cc1 | · | 1 | · | · | · | · | ·
O=C(c1ccco1)N1CCN(CCCCOc2ccc(F)cc2)CC1 | · | · | ? | · | 12 | 1µM* | ?
CCCCOc1ccc(-c2nnn(CC(=O)c3c[nH]c4ccccc34)n2)cc1 | -3 | 56* | 4 | 10 | 11 | 3% | -3%
Cc1ccccc1NC(=O)CN1CCN(C(=O)c2ccco2)CC1 | -11 | 44* | 11 | -15 | 4 | -6% | 22%
CC(=O)NC(c1ccccc1)c1nc(-c2ccc3ccccc3c2)cs1 (stereo not given) | · | · | -2 | · | 1 | · | ·
CC(=O)SC1CC(=O)N(c2c(C)cccc2C)C1=O (stereo not given) | -20 | 55* | -7 | 27 | -9 | -17% | -12%
Cc1ccc(OCC(=O)Nc2nonc2-c2ccc(Br)cc2)cc1C | 5 | 1 | · | · | · | · | ·
CC(C)N1C(=O)CCC1C(=O)NCc1ccc(F)cc1Cl (stereo not given) | 2 | 1 | 3 | 23 | -11 | · | ·
O=C(c1ccco1)N1CCN(CC(O)COc2ccc(Br)cc2)CC1 (stereo not given) | -19 | 76* | 5 | 77* | -4 | ? | ?
Cc1ccc(S(=O)(=O)N(Cc2cccnc2)Cc2cc3ccccc3[nH]c2=O)cc1 | 3 | 0 | -2 | 94* | 4 | -2% | 1%
O=C(C1CCCN1C(=O)c1cccs1)N1CCN(Cc2ccc3c(c2)OCO3)CC1 (stereo not given) | -20 | 63* | -3 | 37* | 10 | 4% | 16%
CCC(C)(C)C1CCC(NC(=O)c2ccc(S(=O)(=O)N3CCOCC3)cc2)CC1 (stereo not given) | 9 | -1 | -1 | -12 | -6 | · | ·
CCOc1ccc(-c2nnc(SCC(=O)NCc3ccc(Cl)cc3)o2)cc1 | 0 | -2 | · | · | · | · | ·
CCC(=O)N1CCC1(C)C(=O)Nc1cccc(OC)c1 (stereo not given) | · | · | -7 | · | 2 | · | ·
O=C(NCc1ccc2c(c1)OCO2)C1CCCN1C(=O)Nc1ccccc1 (stereo not given) | -6 | 0 | -1 | 66* | -15 | -11% | -2%
CCCCN(C)Cc1c(O)ccc2c(=O)c(-c3ccccc3OC)coc12 | -2 | 1 | -5 | -13 | -8 | · | ·
O=C(CCN1CCCCC1)c1ccc2c(c1)OCCO2 | 6 | 2 | -4 | -27 | -20 | · | ·
CN(C)CCNC(=O)C12CC3(C)CC(C)(CC(C)(C3)C1)C2 | -15 | 27 | -1 | 2 | -29 | -16% | -3%
CC(C)(C)OC(=O)N1CCN(C(=O)c2[nH]cnc2C(=O)NCc2ccccc2)CC1 | -3 | 0 | -4 | -3 | -10 | -3% | -2%
O=C(O)CCC(=O)N1CCN(Cc2ccc3c(c2)OCO3)CC1 | 7 | 5 | -5 | 9 | 0 | · | ·
COc1ccc(CC(=O)Nc2ccc(S(=O)(=O)Nc3nccs3)cc2)cc1 | -3 | 0 | -3 | 25 | -1 | · | ·
COc1cccc(CC(=O)OCc2csc(CC(=O)Nc3ccccc3C)n2)c1 | -2 | 1 | -1 | 16 | 12 | -1% | -3%
COc1ccccc1OCC(=O)NCCS(=O)(=O)N1CCN(c2ccccc2)CC1 | -14 | 44* | ? | 62* | 15 | ? | ?
CC(NC(=O)COc1ccccc1)C(=O)N1CCN(c2ccccc2)CC1 (stereo not given) | 8 | 0 | -7 | 7 | -14 | · | ·
Cc1cc(=O)[nH]c(N2CCCNCC2)n1 | 9 | 0 | -3 | 0 | 5 | · | ·
CC(OC(=O)Cc1ccc(Cl)cc1)C(=O)NC1CCCCC1C (stereo not given) | 1 | 0 | 1 | -3 | 1 | 0% | -3%
O=C(O)C1CCCN1S(=O)(=O)c1cccc2nsnc12 (stereo not given) | -12 | 45* | 0 | -6 | -2 | -10% | -2%
